Laboratory results reported in PubChem BioAssay.
A number with no mark means an inactive call. How the calls were made is not given here.

Target: Pantothenate synthetase (Mycobacterium tuberculosis (strain ATCC 25618 / H37Rv)) (UniProt P9WIL5)
Experiment: Recombinant Mtb pantothenate synthetase (PanC) inhibitors, coupled enzyme, confirmatory (AID 375);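 further: 0% = full reaction with vehicle and 100% = no enzyme background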
Details: coupled enzyme assay; at 10 µM, hits give high values

Chain of Pantothenate synthetase (Mycobacterium tuberculosis (strain ATCC 25618 / H37Rv)) (P9WIL5 whole entry, looked up): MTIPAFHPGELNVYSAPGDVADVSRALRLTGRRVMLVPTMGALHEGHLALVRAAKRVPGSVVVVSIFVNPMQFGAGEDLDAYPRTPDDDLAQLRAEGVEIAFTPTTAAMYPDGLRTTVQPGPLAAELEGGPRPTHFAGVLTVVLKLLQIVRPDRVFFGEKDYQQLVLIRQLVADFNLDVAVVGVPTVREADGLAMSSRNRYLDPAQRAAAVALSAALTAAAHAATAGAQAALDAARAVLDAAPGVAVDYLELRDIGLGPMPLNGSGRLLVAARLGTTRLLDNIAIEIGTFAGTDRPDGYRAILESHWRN

| SMILES | inhibition |
| --- | --- |
| CC(=O)Nn1c(C)nnc1-n1nc(C)cc1C | 0% |
| Cc1cc(C)c(OCC(=O)Nc2ccc3c(c2)OCO3)cc1C | 2% |
| O=C(NCc1ccco1)c1cccn2c(=O)c3sccc3nc12 | 4% |
| Cc1ccc(S(=O)(=O)Cc2ccc(C(=O)NCc3ccc4c(c3)OCO4)o2)cc1 | 0% |
| COCCCn1c2nc3ccccc3nc2c2c(=O)n(-c3ccccc3OC)cnc21 | 11% |
| O=C(NC1CCCCCCC1)C1CCN(c2nc3ccccc3o2)CC1 | 3% |
| N#CCSCC(=O)Nc1ccc(F)cc1 | 0% |
| CN1CCc2c(sc3c2c(=O)n(-c2ccccc2)c2nnc(SCc4ccccc4)n32)C1 | 4% |
| COc1ccc(OCCCC(=O)Nc2ccc3c(c2)OCCO3)cc1 | 4% |
| O=[n+]1c2c(n([O-])c3cc(F)c(N4CCCC4)cc31)CCC2 | 9% |
| COc1cc(NC(=O)NC(C)(C(F)(F)F)C(F)(F)F)cc(OC)c1OC | 0% |
| CC1=C(C(=O)OCc2ccccc2)C(c2ccco2)n2ncnc2N1 (configuration not stated) | 0% |
| CCN(c1ccc2c(c1)OCO2)S(=O)(=O)c1cc(Br)cc2c1N(C(=O)C1CC1)CC2 | 0% |
| C/C(=N\O)c1ccc2c3c([nH]c2c1)CCCC3 | 2% |
| Cc1ccc(NC(=O)CS(=O)CC(=O)NCC2CCCO2)cc1 (configuration not stated) | 0% |
| O=C(CSc1nnc(-c2ccccc2Cl)n1Cc1ccco1)Nc1ccc2c(c1)OCCO2 | 2% |
| Cn1c(SCc2ccc3c(c2)OCO3)nnc1-c1ccccc1 | 0% |
